Screens as filed in PubChem BioAssay.
KB-V1 MDR tox: kills drug-selected multidrug resistant KB-V1 cells. AID 1347076. actives 3.4% (n = 400,000). Potency, µM (series often up to 46.1 µM), actives largely listed as cytotoxic. KB-V1 MDR cells viability, CellTiter-Glo, 72 h; also: potency is read from the fitted curve at half-maximal effect; % is scaled to controls: 0 for no effect and ±100 for the full control effect; nearly all actives have a fitted effect of over 60% in size
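Luminescent ATP read-out (CellTiter-Glo, 10 min) measures survival of drug-selected KB-V1 MDR cells after 72 h, 37 degrees C compound exposure. Medium: phenol-red-free DMEM, 10% FBS. Values from fitted concentration-response curves.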
MCF10A rereplic: inducers of DNA re-replication in MCF 10A breast cells | MCF 10A DNA re-replication, Hoechst nuclear intensity, 48 h | Potency, µM (titrated, usually from 46.1 µM), for the others: at the highest dose activity, positive = re-replication, most hits filed as activators | actives 2.9% (n = 350,000); also: potency is read from the fitted curve at half-maximal effect; % of control where 0% means no effect; nearly all actives have a fitted effect of over 50% in size
KB-3-1 tox: KB-3-1 parental cell cytotoxicity; KB-3-1 viability, CellTiter-Glo ATP luminescence, 72 h; actives 1.4% (n = 400,000); Potency, µM (top dose mostly 46.1 µM), most hits filed as cytotoxic; also: potency is read from the fitted curve at half-maximal effect; % is scaled to controls: 0 for no effect and ±100 for the full control effect; nearly all actives have a fitted effect of over 60% in size
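Here the drug-naive KB-3-1 line serves as comparator for MDR sub-line selectivity; cells received compound titrations, 72 h at 37 °C, then CellTiter-Glo readout.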
Giardia killer: Giardia lamblia killing | Giardia lamblia trophozoite viability | activity change, % at 7.66 µM, hits read low | actives 0.15% (n = 340,000); in the data active = activity change below about -80%; inconclusive = between about -30% and that limit;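 also: parasites exposed to compound for two days anaerobically before the ATP read; % is scaled to controls: 0 for no effect and ±100 for the full control effect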
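Compounds were tested on trophozoites seeded at 100 cells/well and held 48 hrs at 37 deg C anaerobically. An ATP-based luminescent kit measured the remaining live cells.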
S-ASM inh: human S-ASM enzyme inhibition. placental ASM, HMU-PC fluorogenic substrate, 60 min. Potency, µM (series often up to 57.5 µM), without a hit: at the highest dose activity change, negative = inhibition, hits mostly inhibitors. actives 0.006% (n = 340,000); also: potency is read from the fitted curve at half-maximal effect
Target sequence (P17405 47-631 limits assumed): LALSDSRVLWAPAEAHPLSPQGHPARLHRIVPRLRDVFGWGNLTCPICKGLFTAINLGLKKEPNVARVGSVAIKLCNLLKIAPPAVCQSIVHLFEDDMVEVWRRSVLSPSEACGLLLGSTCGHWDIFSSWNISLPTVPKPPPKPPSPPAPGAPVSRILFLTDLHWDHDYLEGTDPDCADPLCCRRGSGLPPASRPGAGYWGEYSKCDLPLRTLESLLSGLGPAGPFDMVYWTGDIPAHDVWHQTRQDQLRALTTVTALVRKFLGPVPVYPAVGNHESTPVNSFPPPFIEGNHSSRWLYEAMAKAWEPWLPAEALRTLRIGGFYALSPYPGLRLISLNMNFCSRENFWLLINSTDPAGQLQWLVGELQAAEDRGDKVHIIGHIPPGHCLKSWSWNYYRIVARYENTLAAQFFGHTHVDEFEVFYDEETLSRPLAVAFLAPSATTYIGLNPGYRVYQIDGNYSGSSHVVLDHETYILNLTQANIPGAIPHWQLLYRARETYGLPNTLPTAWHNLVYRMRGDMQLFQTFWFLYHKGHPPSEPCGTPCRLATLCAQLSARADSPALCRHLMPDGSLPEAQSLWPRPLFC
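Steps: dispense placental human ASM, pin compound, wait 10 min at room temperature, add HMU-PC0 substrate at 9 uM final, incubate 60 min at 37 °C, add stop solution raising pH to 10, read fluorescence.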
SW480 rereplic: DNA re-replication induction in SW480 cells; Potency, µM (series often up to 46.1 µM), inactives show at the highest dose re-replication activation, most hits filed as activators; SW480 DNA re-replication, Hoechst DNA content imaging, 48 h; actives 1.8% (n = 340,000); AID 624297; also: potency is read from the fitted curve at half-maximal effect; % of control where 0% means no effect; nearly all actives have a fitted effect of over 55% in size
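DNA re-replication was detected as more nuclei of elevated Hoechst intensity after 48 hr exposure to compound (23 nL pinned per well of 250 cells).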
* hit, by the source's call; i = inactive; ? = inconclusive; nt = no result given; [ ] = dose if it differs, or a comment. This is a sample that favours compounds with a hit; in the whole collection about 6.9% have one here. Unless noted, calls follow the shape of the dose curve; as a rule, active = well fitted curve in the direction sought with a large enough effect; inconclusive = small, poorly fitted or top-dose-only effect, or another doubt; inactive = no such curve, though single readings can be large; an effect the other way counts as inactive or inconclusive.

SMILES	KB-V1 MDR tox	MCF10A rereplic	KB-3-1 tox	Giardia killer	S-ASM inh	SW480 rereplic
CC1CCN(Cc2c(C(=O)N/N=C/c3ccccc3O)nnn2-c2nonc2N)CC1	?	-8.0%	5.17µM*	7.4	-0.6%	6.2%
Cn1c(=O)c(=O)n(C)c2cc(N3CCOCC3)c(NS(=O)(=O)c3ccc(Cl)cc3)cc21	i	nt	i	nt	nt	nt
Cn1nc([N+](=O)[O-])nc1Sc1nnc(-c2ccccc2)o1	i	?	?	0.3	-5.3%	4.11µM*
O=C(Nc1nc2ccccc2[nH]1)c1ccccc1OC(F)F	i	-3.8%	?	?	-5.7%	3.1%
O=C(NCc1ccc2c(c1)OCO2)c1cc([N+](=O)[O-])ccc1N1CCCCC1	?	2.59µM*	2.06µM*	3.6	-7.8%	5.8µM*
CCO/C=N/Nc1nc(C(F)(F)F)nc2c1cnn2Cc1ccccc1	i	18.4µM*	i	-11.2	?	?
CSc1ccccc1NC(=O)CN(C)CC(=O)c1c(C)[nH]c2ccccc12	20.6µM*	3.1%	i	8.3	-3.4%	-6.9%
CCc1nn2cc(C(=O)c3cc(C)ccc3O)cnc2c1-c1ccc(F)cc1	?	18.4µM*	i	10.4	nt	-1.4%
CCOC(=O)N1CCC(NC(=O)C2CCCN(Cc3nc(-c4cccc(C)c4)oc3C)C2)CC1 (centres undefined)	?	?	i	-3.1	-0.8%	0.4%
C=CCn1c2ccccc2c(=O)c2cc(C#CC[C@@H](C)O)ccc21	i	91.7%	i	-25.3	i	0.3%[9.22 µM]
C/C(=N\Nc1ccc(Cl)c(C(=O)O)c1)c1cccc2ccccc12	i	5.0%	i	-12.3	14.0%	-8.0%
Cc1ccc(Cl)cc1NC(=O)CSc1nc2c(c(=O)[nH]1)CN(Cc1ccccc1)CC2	i	nt	i	nt	nt	nt
CCOC(=O)C1CCN(C(c2ccccn2)c2c(C)[nH]c3ccccc23)CC1 (centres undefined)	i	20.6µM*	18.4µM*	-8.0	1.8%	?
Cc1c(CNC2CCCCCC2)c(C(=O)O)c(C)n1Cc1cccc(Cl)c1	i	nt	?	nt	nt	nt
COCc1ccc(C(=O)Nc2ccccc2C(=O)NCc2cccnc2)cc1	?	5.6%	i	1.7	5.6%	-1.3%
CC(=O)Nc1ccc(SCC(=O)c2cc(C)n(-c3ccccc3F)c2C)cc1	?	23.1µM*	?	-4.5	-2.0%	14.7%
Cc1cc(O)c(C(c2ccccc2)N2CCN(c3ccc(F)cc3)CC2)c(=O)n1Cc1ccco1 (centres undefined)	i	nt	i	nt	nt	nt
COc1cccc(C(c2c(C)[nH]n(-c3ccccc3)c2=O)c2c(C)[nH]n(-c3ccccc3)c2=O)c1OC	i	6.51µM*	i	18.4	-5.5%	1.1%
Cc1ccc(NC(=O)c2ccc(C)cc2)cc1	i	?	i	?	-1.3%	9.1%[9.22 µM]
CCOC(=O)c1ccc(N2CCCCC2)c(NS(=O)(=O)c2ccc(C)cc2)c1	?	20.6µM*	?	10.7	-3.3%	?
CC(C)C(=O)Nc1cccc(C(=O)OCC(=O)c2ccc(Cl)cc2Cl)c1	14.6µM*	10.0%	i	2.2	-0.3%	2.9%
O=C(CN1c2cccc3cccc(c23)S1(=O)=O)NCCc1ccccc1	20.6µM*	11.3%	i	3.4	15.5%	4.5%
COc1cc2nc(/C=C/c3cc(OC)c(OC)c(OC)c3)sc2cc1SC	10.3µM*	?	23.1µM*	13.3	i	?
CC(C)(C)c1ccccc1OCC(=O)Nc1ccccc1C(=O)NCc1cccnc1	18.4µM*	?	i	21.4	-2.0%	9.7%
Nc1ncnc2c1[nH]c(=S)n2C1OC(CO)C(O)C1O (centres undefined)	i	nt	i	31.1	nt	nt
COC(=O)c1ccc2c(c1)C(C)(C)C(/C=C/c1ccccc1O)=[N+]2C	?	7.08µM*	4.47µM*	10.1	-1.4%	5.62µM*
COc1ccc(S(=O)(=O)N2CCOCC2)cc1NC(=O)c1ccc(Cl)cc1	i	-39.3%	i	2.3	-2.9%	0.231µM*
